Test results taken from publication PMC13494018.

B1: d1r8_design_ppi_886_dldesign_0_cycle1_af2pred (protein)
chain: AKAAELAAEGKALAEQLAKEGAADGEKGIELLKQGSALVRELEALGAEDPEYAEAAKAAQAALQAAVAAFAAASIAKAAAA
B2: d1r8_design_ppi_906_dldesign_0_cycle1_af2pred (protein)
chain: AAEAAERADRGQGTLIAMEAEARLAAIAKAHPEVAALAAAAAERVRAAAPLPAAEVRAVAERELAEVEAALAAA
B3: d1r8_design_ppi_791_dldesign_0_cycle0_af2pred (protein)
chain: SENEKKLEEVKKKLEEAKKAAEEDPKAGAALAIETIELAKKAAEEAKKNGDEKTAEEANKLAHEAMKLAAKALAKAAA
B4: d1r8_design_ppi_811_dldesign_0_cycle1_af2pred (protein)
chain: AEEEEAERAREEAKESLLAARDTAVGILTAAGLTDKAKEVEKYAEEALKEAEKLTPEEAAKLYGEAANRILTDTIAAASAAVA
B5: d1r8_design_ppi_744_dldesign_0_cycle1_af2pred (protein)
chain: STAEKAVKLVEETAKKGIAEAKADPAKVPAAAKELAKKGKEAAKLIGSTGLAVGIGNLAKTAIAFPEQAPDYFASAAALAKEVAE
B6: d1r8_design_ppi_870_dldesign_0_cycle1_af2pred (protein)
chain: EAEANQQAMNLLMRAAALQPRDREKAREAVEEGRKVAKDEETKKLLEEAVKALDGDVDEAIAVLLETAKKISERAREAAA
B7: d1r8_design_ppi_667_dldesign_0_cycle0_af2pred (protein)
chain: SAAAAAALAAARATAVAALTAGTGLAPEEAAALAAAMTDDQIFAIANLNAANPAAGQALAANLAAQVRRELA
B8: d1r11_design_ppi_322_dldesign_0_cycle0_af2pred (protein)
chain: DTAEKAREVAKKAVEVAKEAAEKDPRAQAVYETAKIVAEGVEALVAAGQTELALRQAETQLKIAEKVLKEVLA
B9: d1r8_design_ppi_716_dldesign_0_cycle1_af2pred (protein)
chain: AVEAALAEARAVLERAKEAAKRLKEVGTPEEQKLAEELVALGETALKQAEADGTLATARGALAAARLALQGLEGLLERALARRAAAA
B10: d1r8_design_ppi_780_dldesign_0_cycle1_af2pred (protein)
chain: AAATLAALTAAFGRLVELGAEAIRANPALAPEVNKLLGTASKAAIAGIRDPSLAEAALKTIEAQLKKVEELLKKAK
B11: d1r8_design_ppi_953_dldesign_0_cycle1_af2pred (protein)
chain: SAAAELALKSLQAALAAAKAAAKAYGPAAAEAHLKNALLLADSYAAATDAAAGAALKAKVEAEAAAAMAAV
B12: d1r8_design_ppi_616_dldesign_0_cycle1_af2pred (protein)
chain: DAAREAALKEAKEEFEKAEKEAEEAIKAAKDDPEAQKKLKELRESAKAALENAEKTKADVTTYKGVKALARMLLQTAEGVKKAAEA
B13: d1r11_design_ppi_189_dldesign_0_cycle1_af2pred (protein)
chain: AAAEKAKLGFQLLNQLQKAQQAVAAGAAAGATAAEFEALAAQAQKAKEEGKQTILADTVQAAADVVIAAARAAAAAAKARAA
B14: d1r8_design_ppi_790_dldesign_0_cycle0_af2pred (protein)
chain: AAAAAQAATATAIRSRGTNRMLTRILALPASASEAELRAIVEEEAERARAEMLAAGVSPELAEAAVEHILRIGEQAIAAR
B15: d1r8_design_ppi_590_dldesign_0_cycle1_af2pred (protein)
chain: LEEVKKKLKELAELAKSAGKWNPETGKQVVKSLLRVAESEAKRLAGDPEAAEKVKKYGEELAKEAEKEIKEVAAA
B16: d1r8_design_ppi_838_dldesign_0_cycle1_af2pred (protein)
chain: NAGELLGKALELLEEASRLAKEDYEKAKEAAEKAIEYAEKAAAADPAHAPALVAVKSAARNIIEQAKKNEAARKAA
B17: d1r8_design_ppi_849_dldesign_0_cycle0_af2pred (protein)
chain: DDAAKAAELTALVLEEEAADPVRAGEVGAARARELGLSAAGILAVLDRVVAEAAPSGETVRALMRAAIEAAQA
B18: d1r8_design_ppi_934_dldesign_0_cycle0_af2pred (protein)
chain: ASALARAESQLAFLNTVADAMATQTGEEGAKIAAEAKAAGDAALAAAKASGTPAAYEAATAQLNALTAQVQRETMARLA
B19: d1r11_design_ppi_301_dldesign_0_cycle0_af2pred (protein)
chain: SLLEEAKKLAEELKELLKKAKEALADPEKAKELIKKAEEANKKLVELAVEAAKAGDHESAALANRAALEGQRKIAEIKAQLAA
B20: d1r11_design_ppi_51_dldesign_0_cycle1_af2pred (protein)
chain: AEVEKKAKEAKKKVEEAKKKMEEAEKAGDAEALRKAAAEANKKAIELASAALAEKDAETAKALAEAAQKLVEIALRANEAMAKLER
B21: d1r8_design_ppi_832_dldesign_0_cycle0_af2pred (protein)
chain: AAEAAALKAQIEAAIAQMREETRRAAERDVEEGGRVASAATQQITKLVSQLAKVDPAAGAEAMALLTEAMREVQAYLDAERAARA
B22: d1r8_design_ppi_934_dldesign_0_cycle1_af2pred (protein)
chain: ASPLERAESLREFLHTVADAMAKNVGAEGQKVADAAKAAGDAAVAAARAAGTPEAYEAARDTLRALTADVIKAYMAALS
B23: d1r8_design_ppi_742_dldesign_0_cycle1_af2pred (protein)
chain: AAAAAAKAAAAAAAQAALRSLRDLAARAKAAEAAGDPEAAAKYRAAAEQWADIAIASAKQAGTEATVAAEAAALLAA
B24: d1r11_design_ppi_238_dldesign_0_cycle0_af2pred (protein)
chain: AAAAAAAAAAAALAEAAARAAAATDVTTKVGAALTAQNPSVKPITDAAVEKMKQAAAVVADPAKAAAYQKEAGDLLTQALRQVAAARR
B25: d1r8_design_ppi_647_dldesign_0_cycle0_af2pred (protein)
chain: KEELVKQAESLEKFAKLAAEGASPEAKPLFEKAAEKFRKAAEAAKENPEEGEKLMAEGRKLLAEGMRLEIQLR
B26: d1r11_design_ppi_223_dldesign_0_cycle1_af2pred (protein)
chain: AAEAQALAAQAKKLADEAAKEAASPKSGELLGKAIELAMQANTLDPALGGQLSKYIAATAAAAAAKAAAEAAA
B27: d1r8_design_ppi_889_dldesign_0_cycle1_af2pred (protein)
chain: AMAAAIAAVAASARAAAAIGRADPAAAPGAAAFLDVAAETLAALAKADPAHAAQANAAAAEARATAAELRAAAAA
B28: d1r8_design_ppi_679_dldesign_0_cycle0_af2pred (protein)
chain: AEAQKLLEKAKKLAEEAKKIAKESGDEEAKRIAEGAKKMAELAKAALAAGDSAAAMQAYLAGVKTLYEAAKEEAKRKA
B29: d1r11_design_ppi_310_dldesign_0_cycle1_af2pred (protein)
chain: EAAAAAALTAKAQALYAKYVAAAKAAQAALAGTEAHKEIAALLAQAEAAADDIGLALALASTAANLAAAKLAAALA
B30: d1r8_design_ppi_811_dldesign_0_cycle0_af2pred (protein)
chain: AQEAADQAAFEAAKAGLEKATEAAVGMLEALGEEEAAKEVREFAEKAKKEAEKLTPKEGAELYGKAANEILRRTSQVAAQAVA
B31: d1r8_design_ppi_843_dldesign_0_cycle0_af2pred (protein)
chain: AEEARRAEAAARLEAAVAAGQATLVEVNKAAAATGDAALAEAALALSRAIAEGRRLGREGRYEEGAALVEAATKAAKATLAA
B32: d1r8_design_ppi_824_dldesign_0_cycle1_af2pred (protein)
chain: AEAERRRAEVLALFDEAVAAGSPELARAAAERAAELNPERAEDIRQQGEIAAALMPFSPRAARALMRTVAA
B33: d1r8_design_ppi_735_dldesign_0_cycle1_af2pred (protein)
chain: SEAAEKALKAVEAAIEVVETGTPEEALAATKAAAEVAKKAAEAAGNLGAQIKATADAAVKATAADKAAGLAKLRTLATLLRAYAEA
B34: d1r8_design_ppi_723_dldesign_0_cycle1_af2pred (protein)
chain: EEAQKKIKELGEKAAELAKKNVEEGAEALKEAAKLAAKAQPASAEQILKHGEAVAERAKTLSPEEAATLVRNAGKVFAQL
B35: d1r8_design_ppi_616_dldesign_0_cycle0_af2pred (protein)
chain: DAERQAALEEAKKEAERAKKAAEEAIKAAAKDPEAQKKLEEARENLEAALKWAEETNGDVTTWKGVTALARMVLQAAEGIKKKAEA
B36: d1r11_design_ppi_170_dldesign_0_cycle0_af2pred (protein)
chain: ASPEELTLTARALAFAGGSPEWRPLLQEAIAAYATAEASDPATGAAARAKADAITAELVERYRAAEAAEAAAAA
B37: d1r8_design_ppi_923_dldesign_0_cycle0_af2pred (protein)
chain: AAEMAATAAYVSEVAARAQAEDPSLGPEVNRLFALLARAGAAYAADPAAGAAVAAEARAYAEELDKRLEAAL
B38: d1r8_design_ppi_661_dldesign_0_cycle1_af2pred (protein)
chain: DVVAEARELAARAEEAAERARADPAASQEVVDLFRQAAGYARNALLLAEGTPESQAQAARLLERARRLFEEAERRFRADVAAAA

biological target: CD276, Q5ZPR3
Sequence (Q5ZPR3 whole entry): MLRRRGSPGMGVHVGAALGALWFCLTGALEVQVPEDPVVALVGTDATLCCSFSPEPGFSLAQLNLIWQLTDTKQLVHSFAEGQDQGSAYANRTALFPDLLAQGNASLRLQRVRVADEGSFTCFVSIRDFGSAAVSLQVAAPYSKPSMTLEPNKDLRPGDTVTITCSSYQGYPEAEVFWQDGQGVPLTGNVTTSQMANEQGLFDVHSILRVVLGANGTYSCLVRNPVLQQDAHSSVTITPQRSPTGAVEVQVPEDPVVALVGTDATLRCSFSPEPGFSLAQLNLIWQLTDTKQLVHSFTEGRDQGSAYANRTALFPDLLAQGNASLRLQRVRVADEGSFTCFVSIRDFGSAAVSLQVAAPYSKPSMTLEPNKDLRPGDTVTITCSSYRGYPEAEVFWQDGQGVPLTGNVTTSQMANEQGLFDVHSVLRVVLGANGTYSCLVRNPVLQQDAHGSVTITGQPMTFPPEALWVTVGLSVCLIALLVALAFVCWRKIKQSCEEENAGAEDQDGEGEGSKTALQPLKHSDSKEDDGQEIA

Binding in a display sort, inactive:
B1 not found
B2 not found
B3 not found
B4 not found
B5 not found
B6 not found
B7 not found
B8 not found
B9 not found
B10 not found
B11 not found
B12 not found
B13 not found
B14 not found
B15 not found
B16 not found
B17 not found
B18 not found
B19 not found
B20 not found
B21 not found
B22 not found
B23 not found
B24 not found
B25 not found
B26 not found
B27 not found
B28 not found
B29 not found
B30 not found
B31 not found
B32 not found
B33 not found
B34 not found
B35 not found
B36 not found
B37 not found
B38 not found
